Measured values reported in PubChem BioAssay.
Calls of active or inactive are those of the source.

Assays:
[1] = tested on: Plasmodium falciparum Sir2 (PF13_0152, Sir2A); test: Plasmodium falciparum Sir2A binding compounds – biochemical, small-molecule microarray, 635 nm fluorescence, primary screen (AID 1098); settings: fluorescence 635 nm, higher = more signal;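 further: score merges spot fluorescence intensity with its signal-to-noise ratio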
[2] = probe aDKK1 binding to arrayed compounds – biochemical, biotinylated probe, 635/667 nm fluorescence, primary screen (AID 1099); settings: small-molecule microarray, higher = more signal;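 further: score merges 667nm spot fluorescence with signal to noise across triplicate slides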
[3] = probe aCHRDL2 binding to arrayed compounds – biochemical, biotinylated probe, 635/667 nm fluorescence, primary screen (AID 1100); settings: small-molecule microarray, higher = more signal
[4] = change in splice reporter luminescence, either direction, cell-based, HEK293, spliceosome inhibition project, primary screen (AID 1101); settings: HEK293 splicing luciferase reporter, 24 h, higher = more signal, called active from +8 up or from −8 down;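 further: HEK293 cells carrying a splicing-competent luciferase reporter gene; test concentration not given here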
[5] = molecular target: Fibroblast growth factor 10 (Homo sapiens) (UniProt O15520); test: compounds binding fibroblast growth factor 10 – biochemical, small-molecule microarray, 635 nm fluorescence, primary screen (AID 1102); settings: FGF10 binding, fluorescence 635 nm, higher = more signal
[6] = tested on: glycogen synthase kinase-3 (GSK3A per assay name; protocol says GSK3B); test: compounds binding glycogen synthase kinase-3 – biochemical, small-molecule microarray, 635 nm fluorescence, GSK3A, primary screen (AID 1103); settings: fluorescence 635 nm, higher = more signal; further: the record names both GSK3A and GSK3B
[7] = molecular target: Epidermal growth factor receptor (Homo sapiens) (UniProt P00533); test: compounds binding epidermal growth factor receptor – biochemical, small-molecule microarray, 635 nm fluorescence, primary screen (AID 1104); settings: EGFR binding, higher = more signal;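 further: score merges 667 nm emission intensity with spot signal to noise over triplicate slides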
[8] = molecular target: Follistatin-related protein 3 (Homo sapiens) (UniProt O95633); test: compounds binding follistatin-related protein 3 – biochemical, small-molecule microarray, 635 nm fluorescence, primary screen (AID 1105); settings: FSTL3 binding, higher = more signal;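 further: score merges emission near 667 nm and signal to noise per printed spot across three slides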
[9] = molecular target: Dickkopf-related protein 1 (Homo sapiens) (UniProt O94907); test: small molecules binding DKK1 protein – biochemical, small-molecule microarray, 635 nm fluorescence scan, primary screen (AID 1106); settings: higher = more signal;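 further: score merges emission near 667 nm with signal to noise over three replicate slides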
[10] = tested on: Inhibin beta A chain (activin A); test: small molecules binding activin A – biochemical, small-molecule microarray, 635 nm fluorescence scan, primary screen (AID 1107); settings: INHBA, higher = more signal;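 further: mouse activin A protein probed at 4.33 µg/mL on printed slides; score merges bound-protein fluorescence near 667 nm with spot signal-to-noise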
[11] = tested on: Human papillomavirus type 1a protein E7 (residues 44-93); test: small molecules binding HPV E7 44-93 – biochemical, small-molecule microarray, residues 44-93, 635 nm fluorescence, primary screen (AID 1108); settings: fluorescence 635 nm, higher = more signal;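 further: E7 fragment applied at 1 µg/mL in TBST for 1 h at 4 C; score combines spot fluorescence with its signal to noise ratio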
[12] = hepatitis C replication reporter changes, two-sided – Huh7 cells, luciferase reporter, HCV replication inhibitor project, primary screen (AID 1109); settings: Huh7 HCV replicon luciferase reporter, 48 h; higher = more signal;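 further: huh7 hepatoma cells harbouring a luciferase neomycin HCV replicon reporter; luciferase luminescence as measure of HCV replicon replication; test concentration not given here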
[13] = molecular target: Left-right determination factor 2 (Homo sapiens) (UniProt O00292); test: small molecules binding LEFTY2 protein – biochemical, small-molecule microarray, 635 nm fluorescence scan, primary screen (AID 1110); settings: higher = more signal
[14] = molecular target: Calmodulin-1 (Homo sapiens) (UniProt P0DP23); test: small molecules binding calmodulin-1 with EGTA – biochemical, small-molecule microarray, Cy5-labelled CALM1, profiling panel (AID 1111); settings: Cy5-CALM1 binding fluorescence, higher = more signal;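 further: labelled calmodulin applied in Tris saline Tween buffer holding calcium plus EGTA and DTT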
[15] = molecular target: Calmodulin-1 (Homo sapiens) (UniProt P0DP23); test: small molecules binding Ca-loaded calmodulin-1 – biochemical, small-molecule microarray, Cy5-labelled CALM1, plus calcium, artefact control for SMM control-protein annotation, profiling panel (AID 1112); settings: Cy5-CALM1 binding fluorescence, higher = more signal;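 further: score merges spot fluorescence with signal to noise from triplicate slides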
[16] = probe aWnt5a binding to arrayed compounds – biochemical, biotinylated probe, 635/667 nm fluorescence, primary screen (AID 1113); settings: small-molecule microarray, higher = more signal;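 further: score merges 667 nm fluorescence intensity with signal-to-noise per printed feature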
[17] = probe aShh binding to arrayed compounds – biochemical, biotinylated probe, 635/667 nm fluorescence, primary screen (AID 1114); settings: small-molecule microarray, higher = more signal;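 further: probe is biotin-labelled aShh protein from a stem cell growth factor screen; measures binding of labelled protein to compounds printed on the slide; score merges feature fluorescence at 667 nm with signal-to-noise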
[18] = probe aNog binding to arrayed compounds – biochemical, biotinylated probe, 635/667 nm fluorescence, primary screen (AID 1115); settings: small-molecule microarray, higher = more signal;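 further: probe is biotinylated aNog protein used at 0.15 µg/mL for 1 h at 4 C; z-score combines 667 nm fluorescence of each spot with its signal to noise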
[19] = molecular target: Torsin-1A-interacting protein 1 (Homo sapiens) (UniProt Q5JTV8); test: compound microarray binding of lysate hLAP1 – cell lysate, small-molecule microarray, COS7 lysate, 635/667 nm fluorescence, primary screen (AID 1116); settings: 635 nm fluorescence, higher = more signal
[20] = molecular target: Alpha-bungarotoxin (Bungarus multicinctus) (UniProt P60615); test: compounds binding labelled alpha-BTX control protein – biochemical, small-molecule microarray, Alexa647 label, 635/667 nm fluorescence, artefact control for SMM control protein annotation, profiling panel (AID 1117); settings: alpha-BTX-A647 binding fluorescence, higher = more signal
Alpha-bungarotoxin (Bungarus multicinctus), sequence (P60615 whole entry, looked up): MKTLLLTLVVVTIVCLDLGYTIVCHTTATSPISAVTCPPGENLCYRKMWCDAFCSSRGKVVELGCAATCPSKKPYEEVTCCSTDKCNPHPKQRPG

Follistatin-related protein 3 (Homo sapiens), sequence (O95633 whole entry, looked up): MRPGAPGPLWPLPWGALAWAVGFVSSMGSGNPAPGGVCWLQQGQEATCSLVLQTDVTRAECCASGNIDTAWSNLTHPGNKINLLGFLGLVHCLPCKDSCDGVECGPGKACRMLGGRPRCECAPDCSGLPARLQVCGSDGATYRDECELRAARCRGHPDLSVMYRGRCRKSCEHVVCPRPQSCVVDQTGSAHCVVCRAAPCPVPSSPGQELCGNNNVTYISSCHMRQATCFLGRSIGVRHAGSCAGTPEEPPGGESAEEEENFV
Torsin-1A-interacting protein 1 (Homo sapiens), sequence (Q5JTV8 whole entry, looked up): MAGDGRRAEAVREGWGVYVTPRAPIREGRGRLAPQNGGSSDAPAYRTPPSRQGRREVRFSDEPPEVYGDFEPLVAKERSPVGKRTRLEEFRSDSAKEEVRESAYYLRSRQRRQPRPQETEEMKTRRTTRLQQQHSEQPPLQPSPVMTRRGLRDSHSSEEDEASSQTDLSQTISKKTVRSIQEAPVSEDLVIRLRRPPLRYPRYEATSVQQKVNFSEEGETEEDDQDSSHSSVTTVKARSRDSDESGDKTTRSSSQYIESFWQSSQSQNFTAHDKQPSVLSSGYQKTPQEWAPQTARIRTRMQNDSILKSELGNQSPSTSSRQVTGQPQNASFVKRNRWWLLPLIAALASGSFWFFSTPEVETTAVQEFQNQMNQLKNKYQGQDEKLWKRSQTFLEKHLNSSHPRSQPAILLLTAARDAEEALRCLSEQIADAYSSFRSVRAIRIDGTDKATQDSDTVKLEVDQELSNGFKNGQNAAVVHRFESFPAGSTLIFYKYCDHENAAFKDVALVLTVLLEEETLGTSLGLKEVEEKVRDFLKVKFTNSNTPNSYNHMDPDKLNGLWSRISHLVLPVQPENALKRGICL
Left-right determination factor 2 (Homo sapiens), sequence (O00292 whole entry, looked up): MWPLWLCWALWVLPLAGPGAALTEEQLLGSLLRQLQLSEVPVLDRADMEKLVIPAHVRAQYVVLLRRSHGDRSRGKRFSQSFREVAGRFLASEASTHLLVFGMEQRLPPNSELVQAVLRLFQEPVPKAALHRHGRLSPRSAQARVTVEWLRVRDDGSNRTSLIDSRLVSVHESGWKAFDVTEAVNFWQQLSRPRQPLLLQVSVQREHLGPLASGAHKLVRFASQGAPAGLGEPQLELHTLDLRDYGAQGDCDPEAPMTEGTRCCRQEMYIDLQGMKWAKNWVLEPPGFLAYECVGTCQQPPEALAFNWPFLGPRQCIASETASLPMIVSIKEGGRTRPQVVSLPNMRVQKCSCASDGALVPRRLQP
Epidermal growth factor receptor (Homo sapiens), sequence (P00533 whole entry, looked up): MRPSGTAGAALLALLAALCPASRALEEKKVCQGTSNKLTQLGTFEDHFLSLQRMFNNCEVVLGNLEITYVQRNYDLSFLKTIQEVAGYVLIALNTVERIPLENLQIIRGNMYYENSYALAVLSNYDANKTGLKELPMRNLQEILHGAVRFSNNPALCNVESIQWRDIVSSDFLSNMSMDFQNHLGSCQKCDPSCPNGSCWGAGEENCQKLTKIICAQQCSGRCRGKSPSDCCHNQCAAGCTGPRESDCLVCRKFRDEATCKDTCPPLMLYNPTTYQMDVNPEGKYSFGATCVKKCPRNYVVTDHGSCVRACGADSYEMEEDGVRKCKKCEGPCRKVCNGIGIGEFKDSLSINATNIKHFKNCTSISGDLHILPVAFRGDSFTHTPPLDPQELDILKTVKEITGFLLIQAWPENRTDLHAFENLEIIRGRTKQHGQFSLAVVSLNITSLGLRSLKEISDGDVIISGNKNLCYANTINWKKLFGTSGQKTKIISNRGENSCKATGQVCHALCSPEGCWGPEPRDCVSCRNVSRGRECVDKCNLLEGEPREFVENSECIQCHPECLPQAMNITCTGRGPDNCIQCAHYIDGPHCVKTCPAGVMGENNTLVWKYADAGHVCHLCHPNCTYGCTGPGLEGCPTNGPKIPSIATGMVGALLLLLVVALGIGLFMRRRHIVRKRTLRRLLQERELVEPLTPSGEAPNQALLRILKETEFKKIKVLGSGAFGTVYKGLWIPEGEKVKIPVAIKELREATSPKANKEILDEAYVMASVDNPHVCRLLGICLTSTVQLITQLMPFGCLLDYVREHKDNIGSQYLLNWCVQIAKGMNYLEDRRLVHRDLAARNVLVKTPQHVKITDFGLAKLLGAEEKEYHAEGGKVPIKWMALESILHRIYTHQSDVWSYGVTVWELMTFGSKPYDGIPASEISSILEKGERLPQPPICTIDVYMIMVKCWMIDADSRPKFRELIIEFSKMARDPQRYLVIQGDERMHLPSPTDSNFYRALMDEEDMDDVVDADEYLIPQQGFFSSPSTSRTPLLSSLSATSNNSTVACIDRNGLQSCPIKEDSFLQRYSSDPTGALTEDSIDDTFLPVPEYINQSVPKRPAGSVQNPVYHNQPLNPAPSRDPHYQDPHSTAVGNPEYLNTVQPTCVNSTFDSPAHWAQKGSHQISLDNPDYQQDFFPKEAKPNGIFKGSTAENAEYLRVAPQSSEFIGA
Dickkopf-related protein 1 (Homo sapiens), sequence (O94907 whole entry, looked up): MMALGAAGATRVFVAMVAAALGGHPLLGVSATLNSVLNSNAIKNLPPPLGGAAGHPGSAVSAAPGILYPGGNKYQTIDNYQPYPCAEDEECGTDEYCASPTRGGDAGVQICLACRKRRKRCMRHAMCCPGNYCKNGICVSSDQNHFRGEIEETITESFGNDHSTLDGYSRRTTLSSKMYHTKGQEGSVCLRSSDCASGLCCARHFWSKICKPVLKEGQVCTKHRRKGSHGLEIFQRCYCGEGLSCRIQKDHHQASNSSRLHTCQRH
Fibroblast growth factor 10 (Homo sapiens), sequence (O15520 whole entry, looked up): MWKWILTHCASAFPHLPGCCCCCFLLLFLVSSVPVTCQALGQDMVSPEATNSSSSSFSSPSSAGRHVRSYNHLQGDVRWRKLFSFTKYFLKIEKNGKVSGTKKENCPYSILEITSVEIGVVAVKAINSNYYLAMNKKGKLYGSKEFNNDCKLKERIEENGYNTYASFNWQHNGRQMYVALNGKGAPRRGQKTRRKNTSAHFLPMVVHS

| Structure (SMILES) | composite z-score [1] | composite z-score [2] | composite z-score [3] | z-score [4] | composite z-score [5] | composite z-score [6] | composite z-score [7] | composite z-score [8] | composite z-score [9] | composite z-score [10] | composite z-score [11] | z-score [12] | composite z-score [13] | composite z-score [14] | composite z-score [15] | composite z-score [16] | composite z-score [17] | composite z-score [18] | composite z-score [19] | composite z-score [20] |
| --- | --- | --- | --- | --- | --- | --- | --- | --- | --- | --- | --- | --- | --- | --- | --- | --- | --- | --- | --- | --- |
| CO[C@H]1O[C@H](CO)[C@@H](OC(=O)Nc2ccc(C#N)cc2)[C@H](OC(=O)c2cc3ccccc3[nH]2)[C@H]1OC(=O)c1cc2ccccc2[nH]1 | 1.19 | 0.149 | 0.19 | -0.561 (inactive) | 0.747 | 1.16 | 0.119 | 0.588 | 0.295 | 0.354 | 1.33 | -2.2 | 0.339 | 2.07 | 0.299 | -0.206 | -0.0769 | 0.569 | 2.09 | 2.63 |
| COC(=O)C1=C(C)[C@@H](O)[C@@H](C)[C@H](c2c(OC)c(OC)c(C)c(OC)c2OC)O1 | 0.191 | -0.27 | -0.595 | -0.361 (inactive) | 0.256 | -0.419 | 0.269 | 0.398 | 0.56 | 0.394 | -0.685 | -0.566 | 0.494 | -0.628 | -0.787 | -0.171 | -0.0011 | -0.135 | 0.272 | 0.138 |
| CCCC=C(CCC)[C@@H](NC(=O)c1ccc(-c2ccccc2)cc1)c1ccc(C(=O)OC)cc1 | 0.407 | 0.245 | 1 | -0.492 (inactive) | -0.316 | 0.472 | -0.237 | 0.0286 | -0.673 | 0.244 | 1.38 | -0.552 | -0.394 | 1.84 | 1.31 | 0.194 | 0.0195 | 1.25 | 0.421 | 0.93 |
| COC(=O)CC=C[C@@H](C)[C@@H](C=NO[C@H](C)c1cn([C@@H]2COC[C@H]2O)nn1)OC | 0.626 | -0.43 | -0.611 | 0.605 (inactive) | 0.739 | 0.617 | 0.856 | 1.06 | 0.492 | -0.335 | 0.768 | 0.128 | 0.589 | -0.662 | -0.793 | -0.0478 | -0.291 | -0.0762 | -0.306 | 1.01 |
| O=C(NN=C1C[C@@H](O)[C@@H](O)[C@@H]2[C@@H]3C(=O)N(c4cccc(Oc5ccccc5)c4)C(=O)[C@@H]3CC[C@@H]12)OCc1ccccc1 | 0.0165 | 0.182 | 0.548 | 0.538 (inactive) | 0.353 | -0.54 | 0.152 | -0.112 | 0.155 | 0.229 | 0.69 | -0.983 | 0.127 | 0.131 | 0.0109 | -0.145 | -0.206 | 0.0658 | 0.184 | 0.837 |
